According to the supplement of paper PMC10338343:
± gives the standard deviation. The full ranking holds about 3,700 sequences; the median of “pre-steady-state target cleavage rate” is about 0.02, and the highest 2% start at about 0.23. Shown is part of a subset that was picked to be rich in the highest values.

Each sequence was assayed on MILI (PIWIL2) piRISC loaded with Kctd7 piRNA (26 nt) (assay: pre-steady-state target cleavage rate (min^-1); MIWI and MILI are mouse PIWI proteins and EfPiwi is from a freshwater sponge; tags in brackets are library labels; higher = faster piRNA-guided slicing of the target). Details: guide: Kctd7 piRNA 5'p-UGUUAAUCUCUCAGAGAAGGUGACAG; auxiliary factor: 500 nM mouse GTSF1.
Protocol: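 Cleave-'n-Seq: a library of target RNAs (target site embedded in constant flanks, ACAGCATTCCGCGTTAGTGATATCCG... 5' flank; DNA-blocked outside the site) at 0.1 nM was incubated with 1 nM active mouse MILI or MIWI piRISC (synthetic 5'-monophosphorylated piRNA guide) with or without 500 nM mouse GTSF1 at 33 °C for 1 min to 16 h. Uncleaved targets were sequenced and normalised to non-target controls, and the pooled three trials were fitted to a burst-and-steady-state model to give the pre-steady-state cleavage rate (min^-1; k3 is constrained to at most 1e-4). Sequence is the target site only; target names encode pairing extent (gX:gY) and contiguous / 1-mismatch / 2-mismatch / bulge geometry. Fits with R² ≤ 0 are excluded.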
In the case of UAGUGAGUGACCUUCUCUGAGAGAUUAUGA, the “pre-steady-state target cleavage rate” value is reported as 0.0378 ± 0.011.
With UAGUGAGUCACCUUCUUCUGAGAGAUUAACA the “pre-steady-state target cleavage rate” value was 0.0918 ± 0.028.
UAGUGACACAGGUUCUCUGAGAGAUUAAGA was tested, and the “pre-steady-state target cleavage rate” value was 0.00675 ± 0.0025.
With UAGUCUGUCUCCUACUCUGAGAGAUUAACA the “pre-steady-state target cleavage rate” value was 0.157 ± 0.0082.
With UAGUCUGUCACCUUCUCUGAGAAUUAACA the “pre-steady-state target cleavage rate” value was 0.0747 ± 0.031.
For UAGUGACAGUCCGUCUCUGAGAGAUUAACA, the “pre-steady-state target cleavage rate” value was 0.0557 ± 0.0066.
In the case of “UAGUGAGUCACCUUCUCUGAGAGAUUAACU [g2:g24:cont:t1U]”, the “pre-steady-state target cleavage rate” value is reported as 0.288 ± 0.038.
In the case of UAGUGAGUCACCUUCUCUGAGAGUUUUACA, the “pre-steady-state target cleavage rate” value is reported as 0.257 ± 0.078.
With UAGUCUGUCACCAUCACUGAGAGAUUAACA the “pre-steady-state target cleavage rate” value was 0.11 ± 0.0083.
In the case of UAGUCUGUCACCUUCUCUGAGAGAUUAAA, the “pre-steady-state target cleavage rate” value is reported as 0.13 ± 0.026.
In the case of UAGUGUGUCACCUUCUCUGAGAGAUUUAACA, the “pre-steady-state target cleavage rate” value is reported as 0.391 ± 0.052.
UAGUGUGUGACCUUGUCUGAGAGAUUAACA was tested, and the “pre-steady-state target cleavage rate” value was 0.0744 ± 0.014.
For UAGUCUGUCACCAACUCUGAGAGAUUAAGA, the “pre-steady-state target cleavage rate” value was 0.047 ± 0.0083.
With UAGUGUGUCACCAACUCUGAGAGAUUUUGA the “pre-steady-state target cleavage rate” value was 0.00551 ± 0.0041.
UAGUGACAGACCUUCUCUGAGAGAUUCAACA was tested, and the “pre-steady-state target cleavage rate” value was 0.177 ± 0.04.
With UAGUCUGUCACCUUCUUUGAGAGAUUAACA the “pre-steady-state target cleavage rate” value was 0.259 ± 0.019.
With UAGUGUGUCACCUUCUCUGAGAGAUUACA the “pre-steady-state target cleavage rate” value was 0.122 ± 0.036.
For UAGUGUGUCACCUACACUGAGAGAUUAACA, the “pre-steady-state target cleavage rate” value was 0.15 ± 0.011.
With UAGUGUGUCACCUGCUCUGAGAGAUUAACA the “pre-steady-state target cleavage rate” value was 0.157 ± 0.012.
For UAGUGAGUCACCUUCUCUGAGAGAUUAAUA, the “pre-steady-state target cleavage rate” value was 0.217 ± 0.03.
In the case of UAGUGUGUCACCAUCUCUGAGAGAUUUACA, the “pre-steady-state target cleavage rate” value is reported as 0.158 ± 0.033.
For UAGUGACACACCUUCUCUGAGAAAUUAACA, the “pre-steady-state target cleavage rate” value was 0.219 ± 0.035.
With UAGUCUGUCACCUUCUCUGAGAGUAUUAACA the “pre-steady-state target cleavage rate” value was 0.173 ± 0.013.
For UAGUCUGUCACCUUCUCUGAGAGAUUAAAA, the “pre-steady-state target cleavage rate” value was 0.12 ± 0.031.
UAGUGUGUCACCUUCUCGGAGAGAUUAACA was tested, and the “pre-steady-state target cleavage rate” value was 0.153 ± 0.017.
In the case of UAGUGAGUGACCUUCUCUGAGAGAUUAACA, the “pre-steady-state target cleavage rate” value is reported as 0.157 ± 0.0097.
For UAGUGUGUCACCUUCUCUCUGAGAUUAACA, the “pre-steady-state target cleavage rate” value was 0.0138 ± 0.004.
With UAGUCUGUCACCUUCUCUGAGAGAUUAAACA the “pre-steady-state target cleavage rate” value was 0.147 ± 0.018.
For UAGUGUGACACCUUCUGUGAGAGAUUAACA, the “pre-steady-state target cleavage rate” value was 0.123 ± 0.015.
In the case of UAGUGACACACCUUCUCUGAGAGAUUCAACA, the “pre-steady-state target cleavage rate” value is reported as 0.244 ± 0.061.
UAGUGACAGUCCUUCUCUGAUGAGAUUAACA was tested, and the “pre-steady-state target cleavage rate” value was 0.00278 ± 0.0025.
For UAGUGACUCAUCCUUCUCUGAGAGAUUAACA, the “pre-steady-state target cleavage rate” value was 0.0582 ± 0.0061.
In the case of UAGUGUGUGCACCUUCUCUGAGAGAUUAACA, the “pre-steady-state target cleavage rate” value is reported as 0.195 ± 0.021.
With UAGUCUGUCACCUUCUCUGAGAGUAUAACA the “pre-steady-state target cleavage rate” value was 0.122 ± 0.022.
With UAGUGACAGUGCUUCUCUGAGAGAUUAUCA the “pre-steady-state target cleavage rate” value was 0.00765 ± 0.0025.
For “UAGUCUGUCACCUUCUCUGAGAGAUUAACA [g2:g26:cont:t1A]”, the “pre-steady-state target cleavage rate” value was 0.22 ± 0.013.
With UAGUGACUCACGUUCUCUGAGAGAUUUACA the “pre-steady-state target cleavage rate” value was 0.0554 ± 0.015.
In the case of UAGUGAGUCACCUUCUCUGAGGAGAUUAACA, the “pre-steady-state target cleavage rate” value is reported as 0.0247 ± 0.011.
With UAGUGAGUCACCUUCUCCGAGAGAUUAACA the “pre-steady-state target cleavage rate” value was 0.394 ± 0.084.
UAGUGACUCACCUUCUCUGAGAGCAUUAACA was tested, and the “pre-steady-state target cleavage rate” value was 0.144 ± 0.016.
For UAGUGACAGACCGUCUCUGAGAGAUUAACA, the “pre-steady-state target cleavage rate” value was 0.0355 ± 0.0065.
In the case of UAGUCUCUCACCAUCUCUGAGAGAUUAACA, the “pre-steady-state target cleavage rate” value is reported as 0.0256 ± 0.0069.
With UAGUGACUCACCUUCAGUGAGAGAUUAACA the “pre-steady-state target cleavage rate” value was 0.0471 ± 0.0078.
For UAGUCUGUCACCUUCUCUGAGAGGUUAACA, the “pre-steady-state target cleavage rate” value was 0.198 ± 0.025.
For UAGUGUGUCACCUUCUCUGAGAAUUAACA, the “pre-steady-state target cleavage rate” value was 0.0848 ± 0.036.
With UAGUGUGUCACCUUCUCUGAGAGAUCUAACA the “pre-steady-state target cleavage rate” value was 0.306 ± 0.071.
UAGUGAGUCACCUUCUCUGAGAGAGUUAACA was tested, and the “pre-steady-state target cleavage rate” value was 0.257 ± 0.044.
In the case of UAGUGUGUCACCUUCUCCGAGAGAUUAACA, the “pre-steady-state target cleavage rate” value is reported as 0.373 ± 0.1.
For UAGUGAGUCACCUUCUCUGAGAGAUAACA, the “pre-steady-state target cleavage rate” value was 0.107 ± 0.038.
“UAGUGAGUCACCUUCUCUGAGAGAUUAACA [g2:g24:cont:t1A]” was tested, and the “pre-steady-state target cleavage rate” value was 0.25 ± 0.021.
With UAGUCUGUCACCUCUCUGAGAGAUUAACA the “pre-steady-state target cleavage rate” value was 0.208 ± 0.018.
In the case of UAGUGACAGACCUUGUCUGAGAGAUUAACA, the “pre-steady-state target cleavage rate” value is reported as 0.0481 ± 0.0096.
UAGUCUGUCACCCUCUCUGAGAGAUUAACA was tested, and the “pre-steady-state target cleavage rate” value was 0.238 ± 0.018.
In the case of UAGUGAGUCACCUUCUCUGAGAGAUUUAACA, the “pre-steady-state target cleavage rate” value is reported as 0.225 ± 0.04.
In the case of UAGUGUGUCACCUUCUCUGAGAGAUGUAACA, the “pre-steady-state target cleavage rate” value is reported as 0.159 ± 0.029.
UAGUGACAGUCCUUCUCUGAGGAGAUUAACA was tested, and the “pre-steady-state target cleavage rate” value was 0.00431 ± 0.0026.
For UAGUCUGUCACCAUCUCUGAGAGAUUUACA, the “pre-steady-state target cleavage rate” value was 0.124 ± 0.018.
UAGUGAGUCACCUUCUCUGAGAGAUUAAA was tested, and the “pre-steady-state target cleavage rate” value was 0.202 ± 0.045.
UAGUGAGUCACCUUCUCUGCGAGAUUAACA was tested, and the “pre-steady-state target cleavage rate” value was 0.0952 ± 0.015.
UAGUCUGUCACCUUCUCUGAGAGAUUAAUA was tested, and the “pre-steady-state target cleavage rate” value was 0.118 ± 0.02.
With UAGUGACACACCUUCUCUGAGAGAUUUAACA the “pre-steady-state target cleavage rate” value was 0.243 ± 0.023.
With UAGUGAGUCACCUUCUCUGUGAGAUAAACA the “pre-steady-state target cleavage rate” value was 0.0242 ± 0.0096.
For UAGUCUGUCUCCUUCUCUGAGAGAUUAAGA, the “pre-steady-state target cleavage rate” value was 0.054 ± 0.012.
In the case of UAGUGUGUCACCUUCUCUGAGAGAUAACA, the “pre-steady-state target cleavage rate” value is reported as 0.0605 ± 0.02.
“UAGUGACAGUGCUUCUCUGAGAGAUUAACC [g2:g19:cont:t1C]” was tested, and the “pre-steady-state target cleavage rate” value was 0.0223 ± 0.0053.
In the case of UAGUCGUGUCACCUUCUCUGAGAGAUUAACA, the “pre-steady-state target cleavage rate” value is reported as 0.199 ± 0.01.
For UAGUGAGUCACCUUCACAGAGAGAUUAACA, the “pre-steady-state target cleavage rate” value was 0.0664 ± 0.0081.
For UAGUGAGUGACCUUCUCUGAGAGAUAAACA, the “pre-steady-state target cleavage rate” value was 0.0814 ± 0.021.
In the case of UAGUCUGUCACCUUCUCUGAGAGAUUCAACA, the “pre-steady-state target cleavage rate” value is reported as 0.324 ± 0.061.
In the case of UAGUCUGUCACCUUCUCUGAGAGAAUUAACA, the “pre-steady-state target cleavage rate” value is reported as 0.32 ± 0.051.
With “UAGUCUGUCACCUUCUCUGAGAGAUUAACU [g2:g26:cont:t1U]” the “pre-steady-state target cleavage rate” value was 0.244 ± 0.026.
In the case of UAGUGAGUCACCUUCUCUGAGAGAAUUAACA, the “pre-steady-state target cleavage rate” value is reported as 0.318 ± 0.059.
UAGUCAGUCACCUUCUCUGAGAGAUUAACA was tested, and the “pre-steady-state target cleavage rate” value was 0.249 ± 0.016.
